Whole data set: some 18,000 sequences, median “log2 normalized intensity” near 0.36, cut for the highest 2% near 7.3. Many of the other results were omitted from the sample, so the highest values are more common in it than they were.
target: T1, HNF4alpha8 (COS-7 nuclear extract) (Homo sapiens, UniProt P41235-5 1-452); assay: protein-binding microarray; COS-7 nuclear extract on double-stranded Agilent 4x180k PBM; binding buffer, salt, pH and temperature not given in the material; high values mean tight binding; details: chain copies: 2; label: 3' end of strand 1 on the slide; dsDNA, one strand shown
T1 sequence: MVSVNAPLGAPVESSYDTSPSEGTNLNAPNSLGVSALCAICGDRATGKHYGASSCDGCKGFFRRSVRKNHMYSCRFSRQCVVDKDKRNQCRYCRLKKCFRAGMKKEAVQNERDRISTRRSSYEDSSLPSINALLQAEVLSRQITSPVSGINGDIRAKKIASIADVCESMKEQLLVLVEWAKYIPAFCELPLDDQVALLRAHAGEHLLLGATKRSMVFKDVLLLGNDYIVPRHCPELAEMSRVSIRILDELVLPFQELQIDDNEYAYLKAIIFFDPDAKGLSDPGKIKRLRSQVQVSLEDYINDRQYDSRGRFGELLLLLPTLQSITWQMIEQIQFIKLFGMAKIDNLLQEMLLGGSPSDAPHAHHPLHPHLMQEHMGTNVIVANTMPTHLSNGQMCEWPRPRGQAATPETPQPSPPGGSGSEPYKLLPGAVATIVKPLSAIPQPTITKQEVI
Summary of the method: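 Binding signal is the background-corrected, normalized gProcessedSignal calculated by Agilent software. It was measured by applying nuclear extracts of COS-7 cells transiently transfected with a human HNF4α isoform expression vector to a custom Agilent SurePrint G3 4x180k array of ~44,000 double-stranded ~60-nt test sequences in quadruplicate, then imaging bound HNF4α on an Agilent G2565CA scanner at 2-µm resolution.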

Sequence | binding signal [log2 normalized intensity]
GAAACCCTAAACCTGCAAACCTTTGACCTTGCCTAGGGAGATTAGAGTATCGGTCGA | 5.96
TTTCTGTTTGTCTTACTGTGTTGTCGTATTGCCTAGGGAGATTAGAGTATCGGTCGA | 2.11
GCAGAGCAGTTTAGAGAAAGGGTCAAAGGTGCCTAGGGAGATTAGAGTATCGGTCGA | 6.23
AGCAATTCAAATTCTTTGCCATGACCTTTGGCCTAGGGAGATTAGAGTATCGGTCGA | 6.24
CGGACTTTGTCCTTTGATTTTTTAAAGTAAGCCTAGGGAGATTAGAGTATCGGTCGA | 5.37
CCCGCCTTTGACACAGGCGACCTTCGCTCGGCCTAGGGAGATTAGAGTATCGGTCGA | 6.06
CACTTCCCGAGTGAGGCAATGCCTCGCCCTGCCTAGGGAGATTAGAGTATCGGTCGA | -0.664
CCCTGCCTGACCTGCCCTTTGTCCCTCCTGGCCTAGGGAGATTAGAGTATCGGTCGA | 5.06
ATCCCCTCCTGGACTTTGGTCTCATGGGCCGCCTAGGGAGATTAGAGTATCGGTCGA | 7.4
GCATGGAATGACTTTGGGGAAATGACCTTTGCCTAGGGAGATTAGAGTATCGGTCGA | 7.96
ATGACCTTTGACTGAGATGGGAGCAGTGCTGCCTAGGGAGATTAGAGTATCGGTCGA | 3.52
ATCTCATCCTGTGACCAAGAATGTCTAACCGCCTAGGGAGATTAGAGTATCGGTCGA | -0.428
CCCCACCCGCGGTCCGTCCCTCCTGGTCGAGCCTAGGGAGATTAGAGTATCGGTCGA | 3.57
GGACTTTGAACCTTGGGTCTGTAATCTCACGCCTAGGGAGATTAGAGTATCGGTCGA | 7.84
CTGCCCAGACCTTATCTTGCATTTCTTCAGGCCTAGGGAGATTAGAGTATCGGTCGA | 0.246
CTCCTGACCTTTGGACTTGATAGAGTTTAAGCCTAGGGAGATTAGAGTATCGGTCGA | 8.25
GAACATGGACTTTGAACCTCTCTTCTTTTTGCCTAGGGAGATTAGAGTATCGGTCGA | 7.93
TACTGAAAATGACCTTTGTTCCCTGCACTTGCCTAGGGAGATTAGAGTATCGGTCGA | 7.89
CTAAGCAGGCACATTCCAGGACCTTTGCTCGCCTAGGGAGATTAGAGTATCGGTCGA | 4.83
TGCTCATAGCTACGGGTGACCTTGAGCACTGCCTAGGGAGATTAGAGTATCGGTCGA | 3.93
TGGTATGCTAGAGTACTTGGACTTTAACCTGCCTAGGGAGATTAGAGTATCGGTCGA | 9.56
CTTTGCCCCCAGCCTCTCACAGTAGCCCAGGCCTAGGGAGATTAGAGTATCGGTCGA | 4.72

Sequence | binding signal [log2 normalized intensity]
GTGGGAGAAAGCTTTGGACTTTGGGCTGTGGCCTAGGGAGATTAGAGTATCGGTCGA | 6.47
TGCTCTCAGCACACTCTGGTACCATGGATGGCCTAGGGAGATTAGAGTATCGGTCGA | 0.953
GCCACCCATCAGTGGACTTTGACCTTGTTTGCCTAGGGAGATTAGAGTATCGGTCGA | 10.8
CATTGATAATTCAGTTTCATTGCACTTTGCGCCTAGGGAGATTAGAGTATCGGTCGA | 4.62
CGCCGCCTCTGCCTCTTGACCCCTTGGCCCGCCTAGGGAGATTAGAGTATCGGTCGA | 5.9
TTTTGCTCTGATCCTAGTCTTTGCCCCACTGCCTAGGGAGATTAGAGTATCGGTCGA | 3.94
TTCAGTCTTTGTCTTAGCCTGCTCTTTTCCGCCTAGGGAGATTAGAGTATCGGTCGA | 1.12
GAGGCTTTGAGTCATTGAGGCTTTGCCTTAGCCTAGGGAGATTAGAGTATCGGTCGA | -0.699
CCTTCCCTTTCATGTTGAACGTCTTCAGAAGCCTAGGGAGATTAGAGTATCGGTCGA | 1.35
TGTTTGCCTCTCAGCTCATTCAAAGTCCAAGCCTAGGGAGATTAGAGTATCGGTCGA | 4.2
AAAGCCTAGGCTCCAGGGCACTGCCCTTTGGCCTAGGGAGATTAGAGTATCGGTCGA | 3.51
CCCCACTGTAGTAAGGGAGTGTGGGGTGGTGCCTAGGGAGATTAGAGTATCGGTCGA | -0.92
TCTTTGCACTTGATGTTCCCCCTCCCTGGAGCCTAGGGAGATTAGAGTATCGGTCGA | 4.84
ATAAGGTAACAGGCCAAAGGGCAAGAACAAGCCTAGGGAGATTAGAGTATCGGTCGA | 3.1
GATGTTCTACACTGCTTACCCTGCAGTGTGGCCTAGGGAGATTAGAGTATCGGTCGA | -0.757
AAGTGCGTCCTGTGGCAAAGGTGAATGACCGCCTAGGGAGATTAGAGTATCGGTCGA | 2.99
TAAAATGGACTTTGTGGGCCAAAAGCAGCCGCCTAGGGAGATTAGAGTATCGGTCGA | 2.65
CTCCCCCACGACAGAATTGACTCTTCGTTTGCCTAGGGAGATTAGAGTATCGGTCGA | 2.63
TGCCTTTGATCAGGGACCTTTGTTCCTTTAGCCTAGGGAGATTAGAGTATCGGTCGA | 5
GGACTTGATCCAGGGCAAAGGTCATAATTTGCCTAGGGAGATTAGAGTATCGGTCGA | 7.95
CAAGGAAAGATAAATAGTGACAAATTGTATGCCTAGGGAGATTAGAGTATCGGTCGA | -0.0347
